SMILES strings stand for the structures. Active and inactive are the calls of the source.

Assay [1] can be described thus: E. coli DRC41 culture turbidity changes, primary screen, E. coli filamentation inducer project, strain DRC41, OD650, 48 h (AID 1152).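 Note: E. coli MC1000 strain DRC41 lacking acrAB efflux pump and sulA.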 To be noted: E. coli DRC41 (acrAB sulA), higher = more signal, called active from +8 up or from −8 down.
Assay [2] can be described thus: small-molecule binders of probe aLefty1, primary screen, biochemical, small-molecule microarray, 635/667 nm fluorescence (AID 1153).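 Note: score merges spot fluorescence with signal-to-noise ratio from the scanned slide images.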 To be noted: higher = more signal.
The nature of assay [3]: PSAC antagonists in infected red cells, primary screen, cell-based, P. falciparum Indochina, OD700, 1 h (AID 1154). To be noted: P. falciparum Indochina infected RBC osmotic lysis, higher = more signal, called active from +8 up or from −8 down.
Assay [4] is described as follows: PSAC antagonists in infected red cells, primary screen, cell-based, P. falciparum Indochina, OD700, 2 h (AID 1155).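 Note: lysis reports solute entry through the parasite surface anion channel PSAC; channel blockers reduce lysis of infected cells.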 To be noted: P. falciparum Indochina infected erythrocytes, osmotic lysis OD700; higher = more signal, called active from +8 up or from −8 down.
Assay [5] is described as follows: osmotic lysis modulators in infected erythrocytes, primary screen, PSAC antagonist project, cell-based, P. falciparum Indochina, OD700, 3 h (AID 1156). To be noted: higher = more signal, called active from +8 up or from −8 down.
The nature of assay [6]: PSAC antagonists in infected red cells, primary screen, cell-based, P. falciparum Indochina, OD700, 18 h (AID 1157). To be noted: P. falciparum Indochina infected erythrocytes, osmotic lysis OD700, 18 h; higher = more signal, called active from +8 up or from −8 down.
Assay [7] is described as follows: modulators of S6 phosphorylation in cells, primary screen, cell-based, A549, cytoblot, luminescence, serum-stimulated (AID 1158).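 Note: serum-stimulated A549 lung adenocarcinoma cells; signal is phosphorylated S6 detected by cytoblot immunostaining with HRP secondary.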 To be noted: A549 phospho-S6 cytoblot, 5 h, higher = more signal.
Assay [8] deals with NADPH oxidase 2 (Homo sapiens) (UniProt P04839). Kind of assay: NOX2-dependent H2O2 signal modulators, primary screen, NOX inhibitor project, cell-based, HEK293-NOX2, PMA-stimulated, Amplex Red fluorescence (AID 1159). Note: test concentration not given here. To be noted: 45 min, higher = more signal, called active from +8 up or from −8 down.
Assay [9] addresses NADPH oxidase 4 (Homo sapiens) (UniProt Q9NPH5). As to the kind of experiment: NOX4-dependent H2O2 signal modulators, primary screen, NOX inhibitor project, cell-based, HEK293-NOX4, tetracycline-induced, Amplex Red fluorescence (AID 1160). To be noted: 45 min, higher = more signal, called active from +8 up or from −8 down.
The target in assay [10] is NADPH oxidase 5 (Homo sapiens) (UniProt Q96PH1). As to the kind of experiment: NOX5-dependent H2O2 signal modulators, primary screen, NOX inhibitor project, cell-based, HEK293-NOX5, Amplex Red fluorescence (AID 1161). To be noted: HEK293-NOX5, ionomycin, 45 min, higher = more signal.
Assay [11] in a line: A549 cell viability effects, profiling panel, calcein-AM fluorescence, 48 h, basal (AID 1162). Note: test concentration not given here. To be noted: higher = more signal.
The nature of assay [12]: adipocyte viability effects, profiling panel, cell-based, 3T3-L1 adipocytes, calcein-AM fluorescence, 48 h, basal (AID 1163). Note: test concentration not given here. To be noted: 3T3-L1 adipocytes viability, higher = more signal.
A short description of assay [13]: HepG2 cell viability effects, profiling panel, calcein-AM fluorescence, 48 h, basal (AID 1164). Note: test concentration not given here. To be noted: higher = more signal.
The nature of assay [14]: MM1S cell viability effects, profiling panel, calcein-AM fluorescence, 48 h, basal (AID 1165).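 Note: viability of MM1S multiple myeloma cells under basal unstimulated conditions; test concentration not given here.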 To be noted: higher = more signal.
Assay [15] in a line: basal RPMI8226 viability, no added stimulus, profiling panel, cell-based, calcein-AM fluorescence, 48 h, PK04 Diversity Set (AID 1166).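 Note: cells grown under basal conditions without added stimulus; test concentration not given here.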 To be noted: RPMI8226 myeloma viability, higher = more signal.
A short description of assay [16]: basal HepG2 mitochondrial membrane potential changes, profiling panel, cell-based, JC-1 fluorescence, 24 h, 100 nL compound (AID 1167). Note: test concentration not given here. To be noted: higher = more signal.
Assay [17] can be described thus: basal 3T3-L1 adipocyte mitochondrial potential changes, profiling panel, cell-based, JC-1 fluorescence, 3T3-L1 adipocytes, 24 h, 100 nL compound (AID 1168). Note: test concentration not given here. To be noted: JC-1 mitochondrial fluorescence, higher = more signal, called active from +8 up or from −8 down.
Assay [18] is described as follows: basal RPMI8226 mitochondrial membrane potential changes, profiling panel, cell-based, JC-1 fluorescence, 24 h, 100 nL compound (AID 1169). Note: test concentration not given here. To be noted: RPMI8226 myeloma, JC-1 mitochondrial potential fluorescence, higher = more signal.
Assay [19] in a line: basal MM1S mitochondrial membrane potential changes, profiling panel, cell-based, JC-1 fluorescence, 24 h, 100 nL compound (AID 1170). Note: test concentration not given here. To be noted: higher = more signal.
Assay [20] in a line: A549 lung cancer cell viability effects, profiling panel, resazurin fluorescence, 24 h, PK04 Diversity Set (AID 1171). Note: test concentration not given here. To be noted: higher = more signal, called active from +8 up or from −8 down. A general note: Alamar Blue is a resazurin reagent that responds to reducing activity.

Chain of NADPH oxidase 4 (Homo sapiens) (Q9NPH5 whole entry, looked up): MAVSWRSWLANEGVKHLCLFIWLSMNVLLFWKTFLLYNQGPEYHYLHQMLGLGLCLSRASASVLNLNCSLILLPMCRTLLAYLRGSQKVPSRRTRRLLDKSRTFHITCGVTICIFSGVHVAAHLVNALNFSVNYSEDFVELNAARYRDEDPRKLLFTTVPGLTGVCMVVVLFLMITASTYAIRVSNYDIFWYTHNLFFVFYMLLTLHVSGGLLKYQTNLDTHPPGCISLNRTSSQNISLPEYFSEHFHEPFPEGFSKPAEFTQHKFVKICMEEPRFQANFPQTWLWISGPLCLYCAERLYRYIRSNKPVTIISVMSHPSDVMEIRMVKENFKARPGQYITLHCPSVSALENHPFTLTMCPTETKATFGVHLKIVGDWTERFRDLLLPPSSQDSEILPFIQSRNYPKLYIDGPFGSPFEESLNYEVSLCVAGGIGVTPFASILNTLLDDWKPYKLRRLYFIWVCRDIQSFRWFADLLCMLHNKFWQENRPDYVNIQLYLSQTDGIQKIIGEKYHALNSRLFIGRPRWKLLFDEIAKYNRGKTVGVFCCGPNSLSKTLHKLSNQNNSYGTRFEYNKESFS
Chain of NADPH oxidase 5 (Homo sapiens) (Q96PH1 whole entry, looked up): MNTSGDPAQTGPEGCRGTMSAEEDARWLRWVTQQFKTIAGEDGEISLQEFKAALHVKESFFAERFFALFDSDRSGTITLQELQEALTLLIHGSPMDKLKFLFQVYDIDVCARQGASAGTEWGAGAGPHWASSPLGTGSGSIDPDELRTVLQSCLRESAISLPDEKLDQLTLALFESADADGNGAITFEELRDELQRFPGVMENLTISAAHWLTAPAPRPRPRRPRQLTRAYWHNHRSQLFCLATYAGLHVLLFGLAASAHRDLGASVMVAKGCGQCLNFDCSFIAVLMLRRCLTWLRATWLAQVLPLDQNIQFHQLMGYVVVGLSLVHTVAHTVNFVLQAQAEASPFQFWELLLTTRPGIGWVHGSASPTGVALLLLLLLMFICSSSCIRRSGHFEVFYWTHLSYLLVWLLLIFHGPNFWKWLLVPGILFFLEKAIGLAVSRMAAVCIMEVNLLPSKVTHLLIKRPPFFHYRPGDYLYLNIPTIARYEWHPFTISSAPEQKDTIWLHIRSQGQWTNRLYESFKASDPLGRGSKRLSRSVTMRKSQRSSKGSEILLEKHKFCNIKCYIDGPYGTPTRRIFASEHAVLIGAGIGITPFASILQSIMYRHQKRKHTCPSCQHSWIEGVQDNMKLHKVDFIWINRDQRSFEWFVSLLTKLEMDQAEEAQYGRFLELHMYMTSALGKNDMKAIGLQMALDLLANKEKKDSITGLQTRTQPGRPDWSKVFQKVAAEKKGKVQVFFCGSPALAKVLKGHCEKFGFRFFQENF
Chain of NADPH oxidase 2 (Homo sapiens) (P04839 whole entry, looked up): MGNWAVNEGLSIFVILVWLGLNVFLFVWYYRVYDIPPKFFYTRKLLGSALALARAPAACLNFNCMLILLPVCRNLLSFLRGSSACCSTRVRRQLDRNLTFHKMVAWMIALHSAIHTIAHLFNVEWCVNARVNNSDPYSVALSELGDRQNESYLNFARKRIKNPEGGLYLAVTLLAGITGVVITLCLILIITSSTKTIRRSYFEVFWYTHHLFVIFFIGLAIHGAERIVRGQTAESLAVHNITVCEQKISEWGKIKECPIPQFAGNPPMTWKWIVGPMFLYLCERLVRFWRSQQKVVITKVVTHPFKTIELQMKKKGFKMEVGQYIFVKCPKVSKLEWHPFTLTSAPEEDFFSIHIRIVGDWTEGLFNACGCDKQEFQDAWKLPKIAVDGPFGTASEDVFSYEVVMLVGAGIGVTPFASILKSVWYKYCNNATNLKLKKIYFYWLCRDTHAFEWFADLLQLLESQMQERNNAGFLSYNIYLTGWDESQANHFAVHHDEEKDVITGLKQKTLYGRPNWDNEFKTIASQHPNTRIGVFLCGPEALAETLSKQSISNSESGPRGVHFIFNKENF

For the molecule `C=CCC(OC(C)=O)[C@@H]1[C@@H](N(Cc2cc3ccccc3o2)C(=O)c2ccc(C)cc2)c2cc(OCCCO)ccc2N1C(=O)c1ccc(-c2ccccc2)cc1` (stereo not given in full), the z-score in [1] is 1.33 (inactive); in [3] it was 1.8 (inactive); in assay [4] it was 0.345 (inactive); in assay [5], -1.06 (inactive); in assay [6], 0.115 (inactive); in assay [7], 4.08. Besides, the z-score in [8] was -1.59 (inactive); in [9], 0.768 (inactive); in assay [10], 2.25; in [11], 2.54; in assay [12], 1.34; in assay [13], 1.8. The z-score in assay [14] is 0.217; in [15], 1.46; in assay [16], 2.87; in [17], -0.314 (inactive); in assay [18] it was 0.614; in assay [19], -0.763. Further, the z-score in assay [20] was 0.875 (inactive). Also, the composite z-score in assay [2] was -0.519.
For the molecule `CCCC[C@H]1C[C@@H]1[C@@H]1N(P(=O)(c2ccccc2)c2ccccc2)[C@](CO)(c2ccccc2)CC12CC2`, the z-score in assay [1] was -2.52 (inactive); in [3] it was 4.95 (inactive); in assay [4], 0.761 (inactive); in assay [5], 2.01 (inactive); in assay [6] it was 0.985 (inactive); in [7], 0.353. Besides, the z-score in assay [8] is -0.339 (inactive); in [9], 1.08 (inactive); in [10], -2.29; in [11], -2.02; in assay [12] it was -0.0661; in assay [13], -1.96. Moreover, the z-score in assay [14] is -3.23; in [15], -4.69; in assay [16], -2.28; in assay [17], -0.732 (inactive); in assay [18] it was -0.868; in [19], -2.86. For the same molecule, the z-score in [20] was 0.936 (inactive). The composite z-score in assay [2] turned out to be 0.394.
Consider `CCOC(=O)N1C(c2ccc(OCCCO)cc2)=NC(C(=O)OC)N1C(=O)OCC` (stereo not given), for which the z-score is 1.28 (inactive) in assay [1]; 20.5 (active) in assay [3]; 2.44 (inactive) in assay [4]; 0.873 (inactive) in assay [5]; -1.07 (inactive) in assay [6]; 1.02 in assay [7]. For the same molecule, the z-score is -1.43 (inactive) in [8]; 0.403 (inactive) in assay [9]; 0.203 in assay [10]; -0.481 in assay [11]; 0.69 in assay [12]; 0.21 in assay [13]. Besides, the z-score is 0.487 in assay [14]; 0.732 in assay [15]; -0.231 in [16]; 0.68 (inactive) in assay [17]; -1.24 in assay [18]; 0.0773 in assay [19]. The z-score in assay [20] is 0.352 (inactive). Besides, in assay [2], the composite z-score was found to be 0.371.
On to `COc1ccc([Si](C)(C)[C@H]2[C@H](CC(=O)N3Cc4ccccc4C[C@H]3CO)O[C@@]3(C(=O)N(Cc4cccc(I)c4)c4ccccc43)[C@@H]2C)cc1`, for which the z-score in assay [1] is 0.232 (inactive); in assay [3], 6.74 (inactive); in [4], 1.38 (inactive); in assay [5], 2.14 (inactive); in assay [6] it was 1.19 (inactive); in assay [7] it was 0.452. In addition, the z-score in [8] is -1.36 (inactive); in assay [9], -0.348 (inactive); in [10], -2.55; in assay [11], -0.817; in assay [12], 0.0894; in assay [13], -0.693. For the same molecule, the z-score in [14] was -2.42; in assay [15], -4.12; in assay [16] it was 1.33; in [17], 0.814 (inactive); in [18], -1.06; in assay [19], -0.605. Further, the z-score in assay [20] is -1.84 (inactive). In assay [2], this molecule showed a composite z-score of 0.0233.
For the molecule `CC(c1ccccc1)C(O)C1C=CC2C(=O)N(Cc3ccccc3)C(=O)C2N1n1cnnc1` (stereo not given), the z-score is -2.13 (inactive) in [1]; 1.78 (inactive) in assay [3]; 0.975 (inactive) in assay [4]; 0.0175 (inactive) in assay [5]; 0.929 (inactive) in [6]; -0.396 in assay [7]. The z-score in [8] was -0.217 (inactive); in assay [9] it was -1.09 (inactive); in assay [10], -1.02; in assay [11], -0.313; in [12], 0.0487; in [13], -0.547. Also, the z-score in [14] is -0.0399; in assay [15], -0.751; in [16], 0.203; in assay [17], -0.884 (inactive); in assay [18] it was -0.107; in assay [19] it was -0.526. Besides, the z-score in assay [20] was -0.694 (inactive). For the same molecule, the composite z-score in assay [2] is -0.13.
On to `[N-]=[N+]=Nc1ccccc1C[C@]1(C(=O)N2CCCCC2)N=C(c2ccc(OCCCO)cc2)O[C@H]1c1ccccc1N=[N+]=[N-]`, for which the z-score is -0.866 (inactive) in assay [1]; 30.1 (active) in [3]; 28.3 (active) in [4]; 2.73 (inactive) in assay [5]; 7.18 (inactive) in assay [6]; -0.359 in assay [7]. The z-score in [8] was -2.39 (inactive); in assay [9], 0.341 (inactive); in [10], -1.08; in [11], -0.0955; in assay [12] it was 0.164; in [13], -2.44. In addition, the z-score is -3.54 in assay [14]; -3.89 in assay [15]; -0.599 in assay [16]; -0.0935 (inactive) in [17]; -1.09 in [18]; -2.64 in [19]. Also, in assay [20], the z-score was -0.909 (inactive). The molecule also showed a composite z-score in assay [2] of 0.568.
Consider `O=C1OCC=C[C@H]2OC34C=CCN(c5ccc6ccccc6c5)C(=O)[C@H]3N(CCO)C(=O)[C@@H]4[C@@H]12` (stereo not given in full), for which the z-score is -0.773 (inactive) in [1]; 1.33 (inactive) in assay [3]; 0.796 (inactive) in assay [4]; 0.547 (inactive) in assay [5]; 0.552 (inactive) in assay [6]; -0.572 in assay [7]. Besides, the z-score was 1.53 (inactive) in assay [8]; 1.05 (inactive) in assay [9]; 1.46 in assay [10]; 0.594 in [11]; -0.355 in assay [12]; 0.379 in [13]. For the same molecule, the z-score in assay [14] was -0.102; in assay [15] it was -0.29; in [16] it was -0.542; in assay [17] it was -0.252 (inactive); in assay [18], 1.02; in [19], -0.161. Besides, the z-score in assay [20] is -0.0805 (inactive). The molecule also displayed a composite z-score in assay [2] of 0.235.
As to `COc1cc2c(cc1O)C(c1ccc(CN3CCCC3)cc1)N(Cc1sc3ccccc3c1Cl)CC2` (stereo not given), the z-score in assay [1] was 0.13 (inactive); in assay [3] it was 12.5 (active); in assay [4], 2.66 (inactive); in assay [5] it was 0.913 (inactive); in [6] it was 1.7 (inactive); in assay [7], 0.0223. The z-score in assay [8] was -3.44 (inactive); in [9], -3.41 (inactive); in assay [10], -4; in [11], -0.42; in assay [12], -0.0706; in [13], -1.5. The z-score in assay [14] is -1.89; in [15], -1.24; in [16], -0.535; in [17], -0.506 (inactive); in assay [18], -0.105; in assay [19], -0.774. Further, the z-score in assay [20] is 0.835 (inactive). The molecule further returned a composite z-score in assay [2] of -0.113.

Source of the values: PubChem BioAssay.
